In PubChem BioAssay (NCI):
Values joined by “and” are separate entries in the source; they are usually repeats but may differ in a detail not shown here. Equal values may be shown once. Compounds without any hit were thinned out: in the full panel of roughly 83,000, 20% have a hit.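 48-hour exposure, single concentration, 96-well plates; percent growth endpoint where 0 means no net growth. Active: below 10.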 Unmarked numbers belong to inactive results. Active and inactive are the calls of the source.

Columns and labels:
Assay in all cases: NCI-60 one-dose screen, 48 h (100 = growth as untreated, 0 = no growth, -100 = all killed)
[1] = system: SR leukemia
[2] = system: RPMI-8226 leukemia; conditions: 10 µM unless noted
[3] = system: OVCAR-8 ovarian; conditions: 10 µM unless noted
[4] = system: OVCAR-5 ovarian
[5] = system: OVCAR-4 ovarian
[6] = system: SK-OV-3 ovarian; conditions: 10 µM unless noted
[7] = system: IGROV1 ovarian
[8] = system: OVCAR-3 ovarian
[9] = system: HS 578T breast
[10] = system: NCI/ADR-RES ovarian
[11] = system: T-47D breast; conditions: 10 µM unless noted
[12] = system: BT-549 breast
[13] = system: MDA-MB-435 melanoma
[14] = system: SW-620 colon
[15] = system: MCF7 breast
[16] = system: HCT-116 colon
[17] = system: HCC-2998 colon
[18] = system: KM12 colon

Work on `COc1ccc2nccc(Cl)c2c1` yielded a growth ([1]; 10 µM unless noted) of 101%, a growth [2] of 110% and a growth [3] of 108%. The growth ([4]; 10 µM unless noted) was 102%, the growth ([5]; 10 µM unless noted) was 118% and the growth [6] was 111%. The growth ([7]; 10 µM unless noted) was 105%, the growth ([8]; 10 µM unless noted) was 102% and the growth ([9]; 10 µM unless noted) was 103%. The growth ([10]; 10 µM unless noted) was 104%, the growth [11] was 122% and the growth ([12]; 10 µM unless noted) was 98.4%. For the same compound, the growth ([13]; 10 µM unless noted) was 108%, the growth ([14]; 10 µM unless noted) was 101% and the growth ([15]; 10 µM unless noted) was 98.5%. It also gave a growth ([16]; 10 µM unless noted) of 103%, a growth ([17]; 10 µM unless noted) of 115% and a growth ([18]; 10 µM unless noted) of 92.8%.

In the case of `S=c1nc[nH]c2nc[nH]c12`, the growth ([1]; 10 µM) is reported as 18.1%, the growth ([1]; 50 µM) is reported as 26.6% and the growth [2] is reported as 24.9%. It also gave a growth ([4]; 10 µM) of 44.7%, a growth ([4]; 50 µM) of 31.3% and a growth ([5]; 10 µM) of 50.2%. For the same compound, the growth ([5]; 50 µM) was 30.9%, the growth [6] was 36.2% and the growth ([7]; 10 µM) was 70.5%. It also gave a growth ([7]; 50 µM) of 32.3%, a growth ([8]; 10 µM) of 29.6% and a growth ([8]; 50 µM) of 23.3%. The growth ([9]; 10 µM) was 54.6%, the growth ([9]; 50 µM) was 43.7% and the growth ([10]; 10 µM) was 22.8%. For the same compound, the growth ([10]; 50 µM) was 24.9%, the growth [11] was 18.6% and the growth ([12]; 10 µM) was 62%. The growth ([12]; 50 µM) was 64.4%, the growth ([13]; 10 µM) was 15.3% and the growth ([13]; 50 µM) was 13.8%. For the same compound, the growth ([14]; 10 µM) was 34.6%, the growth ([14]; 50 µM) was 21.5% and the growth ([15]; 10 µM) was 10.7%. The growth ([15]; 50 µM) was 6.35% (active), the growth ([15]; 750 µM) was 4.16% (active) and -35.5% (active) and the growth ([16]; 10 µM) was 19.2%. The growth ([16]; 50 µM) was 28.3%, the growth ([17]; 10 µM) was 23.2% and the growth ([17]; 50 µM) was 31%. For the same compound, the growth ([18]; 10 µM) was 35.4% and the growth ([18]; 50 µM) was 14.9%.

For `CC1(CO)CCCC1NCCNC1CCCC1(C)CO` (configuration not stated), the growth ([1]; 10 µM unless noted) was 95.9%, the growth [2] was 102% and 97% and the growth [3] was 97.8% and 102%. For the same compound, the growth ([4]; 10 µM unless noted) was 110% and 98.9%, the growth ([5]; 10 µM unless noted) was 90.4% and 101% and the growth [6] was 111% and 101%. For the same compound, the growth ([7]; 10 µM unless noted) was 115% and 107%, the growth ([8]; 10 µM unless noted) was 128% and 112% and the growth ([9]; 10 µM unless noted) was 112% and 106%. For the same compound, the growth ([10]; 10 µM unless noted) was 105% and 107%, the growth [11] was 97.8% and 106% and the growth ([12]; 10 µM unless noted) was 98.7% and 113%. The growth ([13]; 10 µM unless noted) was 98.4% and 102%, the growth ([14]; 10 µM unless noted) was 104% and 101% and the growth ([15]; 10 µM unless noted) was 94% and 95.3%. For the same compound, the growth ([16]; 10 µM unless noted) was 88.6% and 102%, the growth ([17]; 10 µM unless noted) was 99.4% and 118% and the growth ([18]; 10 µM unless noted) was 122% and 100%.

In the case of `CCCC(=O)Oc1ccc(CC)cc1`, the growth ([1]; 10 µM unless noted) is reported as 90.5%, the growth [2] is reported as 108% and the growth [3] is reported as 98.1%. The growth ([4]; 10 µM unless noted) was 102%, the growth ([5]; 10 µM unless noted) was 97.3% and the growth [6] was 103%. The growth ([7]; 10 µM unless noted) was 104%, the growth ([8]; 10 µM unless noted) was 115% and the growth ([9]; 10 µM unless noted) was 113%. For the same compound, the growth ([10]; 10 µM unless noted) was 105%, the growth [11] was 90.9% and the growth ([12]; 10 µM unless noted) was 107%. It also gave a growth ([13]; 10 µM unless noted) of 107%, a growth ([14]; 10 µM unless noted) of 111% and a growth ([15]; 10 µM unless noted) of 92.4%. It also gave a growth ([16]; 10 µM unless noted) of 101%, a growth ([17]; 10 µM unless noted) of 102% and a growth ([18]; 10 µM unless noted) of 102%.

In the case of `COC(=O)c1nc(=S)[nH]c(C(=O)OC)c1C(=O)c1ccccc1`, the growth ([1]; 10 µM unless noted) is reported as 113%, the growth [2] is reported as 107% and the growth [3] is reported as 110%. It also gave a growth ([4]; 10 µM unless noted) of 106%, a growth ([5]; 10 µM unless noted) of 106% and a growth [6] of 111%. For the same compound, the growth ([7]; 10 µM unless noted) was 101%, the growth ([8]; 10 µM unless noted) was 112% and the growth ([9]; 10 µM unless noted) was 99%. For the same compound, the growth ([10]; 10 µM unless noted) was 108%, the growth [11] was 107% and the growth ([12]; 10 µM unless noted) was 124%. For the same compound, the growth ([13]; 10 µM unless noted) was 107%, the growth ([14]; 10 µM unless noted) was 108% and the growth ([15]; 10 µM unless noted) was 94.2%. For the same compound, the growth ([16]; 10 µM unless noted) was 126%, the growth ([17]; 10 µM unless noted) was 116% and the growth ([18]; 10 µM unless noted) was 114%.

With `CC(C)(C)C1=CC(=O)C(C(C)(C)C)=CC1=O` the growth ([1]; 10 µM unless noted) was 78.9% and 97%, the growth [2] was 86.9% and 102% and the growth [3] was 91.5% and 96.5%. For the same compound, the growth ([4]; 10 µM unless noted) was 109%, the growth ([5]; 10 µM unless noted) was 93.3% and 118% and the growth [6] was 93.6% and 102%. The growth ([7]; 10 µM unless noted) was 95.5% and 110%, the growth ([8]; 10 µM unless noted) was 111% and 110% and the growth ([9]; 10 µM unless noted) was 104%. For the same compound, the growth ([10]; 10 µM unless noted) was 108%, the growth [11] was 79.2% and 112% and the growth ([12]; 10 µM unless noted) was 91.7% and 110%. The growth ([13]; 10 µM unless noted) was 97.8% and 110%, the growth ([14]; 10 µM unless noted) was 106% and 104% and the growth ([15]; 10 µM unless noted) was 86.5% and 97.2%. For the same compound, the growth ([16]; 10 µM unless noted) was 88.5% and 105%, the growth ([17]; 10 µM unless noted) was 94.4% and 101% and the growth ([18]; 10 µM unless noted) was 110%.
